The structures appear in SMILES notation. The campaign covered roughly 68,000 compounds. About 2,700 (4%) showed an effect of 50% or more. The list comes from a sample in which strong results are over-represented; it also holds similar structures and randomly drawn compounds.

INHIBITION data for 56 compounds are collected here from ChEMBL document CHEMBL4513216, “Probing the Open Global Health Chemical Diversity Library for Multistage-Active Starting Points for Next-Generation Antimalarials” (ACS Infect Dis, 2020).

The test relates to Plasmodium berghei. Kind of test: Screen against P. berghei liver stage (PbLuc), transformed with Luciferase, at 2uM. The note with it: tested at 2 uM. Format: functional, HepG2.
Turning to `COC1(CNC(=O)c2ccc(Cl)c(Cl)c2)CCSC1` (stereo unspecified), the INHIBITION was -26.56%. `Cc1cccc(C2(CNC(=O)CO)CCCC2)c1`: the INHIBITION was found to be 35.23%. Next, `O=C(O)[C@@H]1CN(C(=O)c2ccc3[nH]nnc3c2)C[C@H]1c1ccccc1`: 39.57%; `C[C@@H]1CN(Cc2ccco2)CCN1C(=O)Cc1ccccc1F`: 50.68%. The figure for `CC1CCN(S(=O)(=O)N2CCCC(c3cccc(C(=O)O)c3)C2)CC1` (stereo unspecified) is -18.41%; for `O=C(CC[C@@H]1CCCN2CCCC[C@H]12)NCCc1cc(O)ncn1` it is -20.38%. The figure for `CN(C)C(=O)N1CCO[C@@H]2CC(COCc3cccnc3)C[C@H]21` (stereo partly specified) is 20.01%; for `Cc1cccc(-c2noc(CN3CC(n4cccn4)C3)n2)c1` it is -15.28%; for `Cc1nc(CNC(=O)NC2CCN(c3ncccn3)CC2)cs1` it is 56.78%. Regarding `Cc1cccc(C(=O)N2C[C@@H](C)[C@@]3(CCN(c4ccsc4)C3=O)C2)n1`, the INHIBITION is 15.44%.

Consider `O=C(C1CC1)N1Cc2[nH]nc(COCc3cccnc3)c2C1`, for which the INHIBITION is listed as -14.61%. Regarding `N#CCC(=O)NCc1nnc2n1CCN(Cc1ccco1)C2`, the INHIBITION was found to be -4.53%. For the compound `Cc1cc(CC(C)NC(=O)Cc2cc(F)ccc2C)[nH]n1` (stereo unspecified), the INHIBITION is given as 27.47%. Next, `Fc1ccc(CNCc2nnc3n2CC(C(F)(F)F)CC3)cc1` (stereo unspecified): 0.85%; `Cc1cc(C)n(CC2CCCN2C(=O)Cc2c(C)noc2C)n1` (stereo unspecified): 51.19%; `CC(=O)Nc1nc(C(=O)N2CCCC(n3nc(C)cc3C)C2)cs1` (stereo unspecified): -45.23%.

Take `CN1CCN(CC2CC2)C(=O)c2cnc(N3CCC(CO)CC3)nc21`: the INHIBITION was -13.87%. The figure for `CCc1nc(NC2CCCN(C(=O)c3cccs3)C2)c2cnn(C)c2n1` (stereo unspecified) is -33.35%; for `COc1ccc(-c2nc(C(=O)NCC3CCOC3)cs2)cc1OC` (stereo unspecified) it is 60.09%; for `Cc1ccnc(C2CCN(C(=O)CCn3ncc4ccccc43)C2)n1` (stereo unspecified) it is 72.83%. Next, `COc1cc(N2CCC3(CC2)CC(N2CCN(C)CC2)CO3)ncn1` (stereo unspecified): -39.89%. With `Cc1cc(C(=O)N(C)Cc2cccs2)nc(N2CCCCC2)n1`, the INHIBITION is on record as -14.24%. With `COCC(C)(C#N)NC(=O)c1cn(-c2cccc(Cl)c2F)nn1` (stereo unspecified), the INHIBITION was -10.98%.

In the case of `COCCO[C@H]1CCN(c2cc(OC)ncn2)[C@H]1Cc1cccnc1`, the INHIBITION is listed as 3%.

Consider `O=C1CCC2(CCC(NCc3ccsc3)CC2)N1Cc1ccccc1` (stereo unspecified), for which the INHIBITION was 31.5%.

For `CCc1nc(CC2CN(c3ncnc4nc(C)cc(C)c34)CCO2)no1` (stereo unspecified), the INHIBITION came out at 5.1%.

`Cc1ccc(C(=O)N2C[C@@H](NS(C)(=O)=O)[C@H](C(C)C)C2)cc1O`: the INHIBITION amounted to 51.72%. `O=C(c1cc(C2CC2)[nH]n1)N1CCN(Cc2ccccc2)CC1`: the INHIBITION came to 5.52%. Next, `COc1cccc(CN2CCCC3(CCN(C(=O)c4ccco4)C3)C2)c1` (stereo unspecified): 8.37%; `CN(Cc1ccc(-n2cccn2)cc1)c1nc(N)nc2c1CCNCC2`: 18.01%; `c1ccc2sc(CN3CCOC(Cn4cncn4)C3)nc2c1` (stereo unspecified): 5.72%. Next, `CCn1c(=O)n(Cc2nc(C3CC3)no2)c2ccccc21`: 30.82%; `CNC(=O)c1cccc(CNC(C)c2cc(Cl)ccc2OC)c1` (stereo unspecified): 19.81%; `COCC(=O)N1CCCC(C(=O)N(C)CCn2ccnc2C)C1` (stereo unspecified): 46.04%. For `CCC(NCc1ccccc1)c1ccccc1OCC(=O)NC` (stereo unspecified), the INHIBITION came to -3.09%.

Regarding `c1cnn(CC2CN(CCc3ccncc3)CCO2)c1` (stereo unspecified), the INHIBITION is recorded as 17.11%.

On to `Clc1ccc(C2(CNC3=NCCN3)CC2)cc1`, for which the INHIBITION is reported as 53.98%. As to `Cc1ccc(N2CC[C@H]3CN(C(=O)c4ccn(C)n4)C[C@H]3C2)nn1`, the INHIBITION turned out to be -32.66%. The figure for `COc1ccc(C(C(=O)O)N2CCC(O)(c3cccnc3)CC2)cc1F` (stereo unspecified) is -38.97%; for `CS(=O)(=O)N1CC2(CCCN(CC3CC3)C2)Cc2ccccc21` (stereo unspecified) it is 34.09%; for `COc1cccc(OCC(=O)NS(=O)(=O)c2ccc(C)s2)c1` it is 51.21%. Turning to `CNC(=O)CN1C(=O)CN(C(=O)COC)CCC(OC)c2ccccc21` (stereo unspecified), the INHIBITION amounted to -8.2%.

Regarding `N#Cc1cccc(S(=O)(=O)N2CCCCC2CCN2CCCC2)c1` (stereo unspecified), the INHIBITION is -8.84%.

Regarding `CN(C)Cc1cc(=O)n2c(n1)CN(C(=O)c1ccc[nH]1)CCC2`, the INHIBITION is reported as -16.33%. `Cc1cccc(S(=O)(=O)NC(=O)c2ccc3c(c2)nnn3C)c1`: the INHIBITION is 53.99%. Next, `CCCC1CCCN(Cc2csc(-c3ncccn3)n2)CC1` (stereo unspecified): 33.5%; `CSCCNC(=O)C1CCC(=O)N(C2CCCC2)C1` (stereo unspecified): 21.24%; `CCN1CCO[C@]2(CCC[C@H]2COCc2csc(C)n2)C1`: 32.95%.

`COc1ccccc1CCN1CCCC(CN(C)Cc2cc(C)n[nH]2)C1` (stereo unspecified): the INHIBITION is -24.74%. In the case of `COCC1CC2(CCN(Cc3ccccn3)CC2)CN1c1ncccn1` (stereo unspecified), the INHIBITION is given as -23.78%. Take `CN(C)C[C@@H]1CN(C2CCN(c3ccc(Cl)cc3)CC2)C[C@@H]1CO`: the INHIBITION is recorded as 63.46%. As for `COc1ncccc1C(=O)N(C)Cc1nc(-c2ccccn2)no1`, the INHIBITION was 16.37%. As to `CN(Cc1ccc(F)cc1)C(=O)CN1CCCC(Cn2cncn2)C1` (stereo unspecified), the INHIBITION is on record as 2.08%. The figure for `CN(Cc1ncc(C(C)(C)C)o1)C1CCCN(c2cccnn2)C1` (stereo unspecified) is 51.21%. Next, `Cc1cccc(-n2nnnc2C(C)(C)Nc2ccccc2C)c1`: -20.72%; `CCc1cnc(CN(C(C)=O)C2CCN(CC3(O)CCCCC3)C2)o1` (stereo unspecified): 43.79%.
